# In the library only some 3.6% were active in any assay of this set; here they are far more common.
# GDH-TPI inh = GDH-TPI coupled enzyme inhibition counter-screen | GDH-TPI coupled enzyme counterscreen, NADH absorbance | inhibition, % at 4.8 µM | 360,000 compounds, 1.2% hits; in the data active means inhibition above about 30%;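 further: 0% = DMSO wells and 100% = wells lacking the enzyme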
# DUSP3 inh = DUSP3 (human) phosphatase inhibition | P51452 | inhibition, % at 13.3 µM | 290,000 compounds, 0.52% hits | recombinant VHR phosphatase, pNPP absorbance; in the data active means inhibition above about 50%
# Target sequence (P51452 whole entry, looked up): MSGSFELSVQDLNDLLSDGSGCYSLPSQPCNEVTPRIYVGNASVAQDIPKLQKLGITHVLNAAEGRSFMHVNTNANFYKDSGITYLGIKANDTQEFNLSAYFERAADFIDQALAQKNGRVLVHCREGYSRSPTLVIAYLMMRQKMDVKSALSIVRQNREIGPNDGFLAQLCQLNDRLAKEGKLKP
# FBA Mtb inh = inhibits M. tuberculosis FBA enzyme; P9WQA3; purified M. tuberculosis FBA, fluorescence read-out; inhibition, % at 1 µM; 360,000 compounds, 2.3% hits; AID 588726; in the data active means inhibition above about 27%;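 further: 0% = vehicle and 100% = reference inhibitor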
# Target sequence (P9WQA3 whole entry, looked up): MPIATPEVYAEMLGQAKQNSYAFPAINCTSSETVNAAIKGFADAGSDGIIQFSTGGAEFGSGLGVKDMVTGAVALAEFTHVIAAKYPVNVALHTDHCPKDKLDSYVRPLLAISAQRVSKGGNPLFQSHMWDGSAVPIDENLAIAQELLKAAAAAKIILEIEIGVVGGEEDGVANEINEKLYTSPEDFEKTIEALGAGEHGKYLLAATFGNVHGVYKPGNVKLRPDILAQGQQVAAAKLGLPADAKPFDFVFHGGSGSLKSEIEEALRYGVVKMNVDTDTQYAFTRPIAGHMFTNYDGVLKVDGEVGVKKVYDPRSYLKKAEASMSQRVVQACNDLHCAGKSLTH
# Mtb hypoxia inh = reduces hypoxia-regulated biosensor signal in M. tuberculosis. fluorescence inhibition, % (concentration not given with the values). M. tuberculosis hypoxia-regulated fluorescent reporter, fluorescence. 300,000 compounds, 0.1% hits; in the data active means fluorescence inhibition mostly above about 23%, no sharp cut-off; inactive means mostly below about 17%
# Mtb bLac sens = beta-lactam sensitization of Mtb H37Rv; M. tuberculosis H37Rv growth with meropenem, percent inhibition; 330,000 compounds, 0.27% hits; inhibition, % at 25 µM; call rule not given here;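 further: growth measured after seven days incubation then overnight dye step; 0% = bacteria only wells and 100% = bacteria with antibiotic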
# The depositor's hits bear a star; ? = inconclusive; · = no result shown; + = active, no number.
SMILES,GDH-TPI inh,DUSP3 inh,FBA Mtb inh,Mtb hypoxia inh,Mtb bLac sens
O=C(NN=Cc1ccncc1)c1cccc(S(=O)(=O)N2CCCC2)c1,·,·,·,-10,·
COCCNC(=O)c1cc2c(=O)n3cccc(C)c3nc2n(Cc2ccncc2)c1=N,12,35,+,-12,-3
COc1ccc(/C=C/C(=O)c2ccoc2)cc1,38*,21,1,14,73
COc1ccc(/C=N/Nc2cc(C)nc3ccc(OC)cc23)c(OC)c1,12,4,144*,·,100
CCCCNC(=O)N1CCC(CCC(=O)N(C)Cc2ccccc2)CC1,6,8,0,15,-2
CCn1c(C)nc2cc(C(=O)N/N=C/c3ccc(OC)c(O)c3)ccc21,39*,5,-1,·,1
Nc1c2c(nc3ccccc13)CCN(Cc1ccccc1)C2,6,13,16,7,-1
CC(=O)c1ccc(-c2cccs2)s1,10,17,+,-7,3
COc1cc(/C=C\C(=O)Nc2cc(=O)n(C)c(=O)n2C)cc(OC)c1OC,25,-10,-3,-2,-10
Cc1ccsc1C=NNC(=O)c1ccco1,·,·,·,4,·
O=[N+]([O-])c1cc([N+](=O)[O-])c(N2CCOCC2)cc1NCc1ccccc1,31*,10,-4,5,?
O=c1c2ccccc2nc(/C=C/c2ccc(Br)cc2)n1CCO,35*,·,3,9,5
O=C(N/N=C\c1ccc2c(c1)OCO2)c1ccco1,43*,13,4,·,2
CC(=O)Nc1ccc(SC(CCN2CCC(C(C)(C)C)CCC2=O)c2ccccc2)cc1 (configuration not stated),·,·,·,0,·
CCOC(=O)c1ccc(Oc2c(C)oc3c(CN4CCN(C)CC4)c(O)ccc3c2=O)cc1,22,32,157*,5,-16
Cn1c(N)c(C(=O)COC(=O)c2ccco2)c(=O)n(C)c1=O,8,57*,0,-1,-7
Nc1ccc(C(=O)N/N=C/c2c[nH]c3ccccc23)cc1,41*,10,0,·,2
Cc1cccc(N2C(=O)NC(=O)/C(=C/c3ccc(N4CCOCC4)cc3)C2=O)c1,21,-4,0,10,-11
Cn1c(=O)c2cc(NC(=O)CCc3ccccc3)ccc2n1-c1ccccc1F,13,·,114*,·,·
COCCn1c(-c2ccc(SC)cc2)nc2c1c(=O)[nH]c(=O)n2CC(C)C,21,-22,+,6,0
CC1CC[C@]2(C(=O)O)CC[C@]3(C)C(=CCC4[C@@]5(C)CCC(O)C(C)(C)C5CC[C@]43C)C2C1C (some centres not stated),·,·,·,-2,·
NC(=S)N=Nc1c(O)[nH]c2c(Cl)cc(Cl)cc12,37*,·,-4,11,·
Cc1cccn2c(=O)c(/C=C(\C#N)C(=O)NC3CCS(=O)(=O)C3)c(N3CCC(C(N)=O)CC3)nc12 (configuration not stated),0,12,192*,-3,-7
COc1ccc(NC(=O)C2CC(=O)N/C(=N/N=C/c3ccco3)S2)cc1 (configuration not stated),45*,9,-2,·,-2
CC(=O)c1ccc(N/N=C2/CCCNC2=O)cc1,36*,4,-2,·,22
SMILES,GDH-TPI inh,DUSP3 inh,FBA Mtb inh,Mtb hypoxia inh,Mtb bLac sens
Cc1ccsc1C=C1SC(=O)N(CC(=O)N2CCOCC2)C1=O,·,·,·,-3,·
CCN=C1SC(=Cc2ccc(Sc3ccc(Cl)cc3)o2)C(=O)N1CC,·,·,·,4,·
CCOc1ccc2cc(C(=O)c3ccccc3)c(=O)oc2c1,41*,0,2,16,9
COc1ccc(OC)c2c1sc(=NC(=O)C1CC1)n2C,21,17,5,6,-5
CC1CCCC(C)N1CCCNC(=O)c1cc2c(s1)-c1ccccc1OC2 (configuration not stated),25,11,+,·,6
Cc1c(N=C(N)N=C(N)Nc2ccccc2)c(=O)n(-c2ccccc2)n1C,·,·,·,5,·
CCOC(=O)C1=C(N)n2c(s/c(=C\c3cccnc3)c2=O)=C(C(=O)OC)C1c1cccnc1 (configuration not stated),-9,·,-13,·,-6
CC(=O)Nc1ccc(C(=O)NN=Cc2ccccc2OCc2ccccc2)cc1,·,·,·,-5,·
O=c1oc2cc(O[C@@H]3OC[C@@H](O)[C@H](O)[C@H]3O)ccc2c2ccccc12,15,17,71*,0,1
COc1cc(C=NNC(=O)c2cc(-c3ccccc3OC(C)C)nc3ccccc23)ccc1O,·,·,·,-13,·
O=C(Oc1ccc2ccccc2c1)c1cncc(Br)c1,4,8,2,8,94
COc1ccc(C2CC(=O)C=C(c3ccc(F)cc3OCc3ccccc3)C2)cc1OC (configuration not stated),·,·,·,4,·
O=c1c2[nH]c3ccc(F)cc3c2ncn1Cc1ccncc1,23,-11,12,-9,7
CC1=NN(c2ccc(C)cc2C)C(=O)C1C(c1ccccc1O)C1C(=O)N(c2ccc(C)cc2C)N=C1C (configuration not stated),10,3,-2,5,-1
CC(C)C1S/C(=N/N=C/c2ccco2)NC1=O (configuration not stated),57*,10,-4,·,12
COc1ccc(C#Cc2c(-c3ccccc3)n(-c3ccccc3)c3ccc(CO)cc23)cc1,33*,·,113*,9,2
Cc1ccc(-n2ncc(C(=O)NCC3CCN(C4CCCC4)C3)c2C2CCN(C(=O)OC(C)(C)C)CC2)cc1C (configuration not stated),2,58*,-3,-5,4
C=CCn1cccc(C(=O)Nc2ccc(N(C)C)cc2)c1=O,21,56*,-2,-6,-9
FC(F)(F)c1nc2nc(Cl)c(Cl)nc2[nH]1,26,·,5,·,·
CCOC(=O)C1CCN(Cc2ccccn2)CC1,·,-14,·,·,-6
COC(=O)C1=C(c2ccc(Cl)c(C(F)(F)F)c2)CC2CCC1N2C (configuration not stated),·,·,·,4,·
COc1cccc(-c2cc(-c3cccnc3)c(C#N)c(N)n2)c1,32*,27,+,3,0
CSc1nc(Cc2ccccc2)nc2ccccc12,-3,53*,-1,-3,10
Cn1c(=O)c2cc(NC(=O)Nc3cccnc3)ccc2n1Cc1ccc(Cl)cc1,-2,·,135*,·,·
O=C1N/C(=N\N=Cc2ccco2)SC1Cc1ccccc1[N+](=O)[O-] (configuration not stated),·,·,·,-1,·
COc1ccc(NC(=O)C=Cc2cc(Br)ccc2OC)cc1,·,·,·,8,·
CCOCCCn1c(=NC(=O)c2cccs2)c(C#N)cc2c(=O)n3ccccc3nc21,10,4,+,14,-10
c1ccc2c(c1)NC1(CCCC1)n1c-2nc2ccccc21,11,-5,+,16,-3

# Screening results as filed in PubChem.
